High-throughput results as filed in PubChem BioAssay.
AmpC no deterg: inhibitors of E. coli AmpC beta-lactamase without detergent; P00811; AmpC nitrocefin hydrolysis, absorbance 480 nm, 0.0001% Triton; Potency, µM (doses to about 57.1 µM), usual class: inhibitors; 330,000 compounds, 0.52% hits; AID 485341; also: nearly all actives have a fitted effect of over 20% in size
Target sequence (P00811 whole entry, looked up): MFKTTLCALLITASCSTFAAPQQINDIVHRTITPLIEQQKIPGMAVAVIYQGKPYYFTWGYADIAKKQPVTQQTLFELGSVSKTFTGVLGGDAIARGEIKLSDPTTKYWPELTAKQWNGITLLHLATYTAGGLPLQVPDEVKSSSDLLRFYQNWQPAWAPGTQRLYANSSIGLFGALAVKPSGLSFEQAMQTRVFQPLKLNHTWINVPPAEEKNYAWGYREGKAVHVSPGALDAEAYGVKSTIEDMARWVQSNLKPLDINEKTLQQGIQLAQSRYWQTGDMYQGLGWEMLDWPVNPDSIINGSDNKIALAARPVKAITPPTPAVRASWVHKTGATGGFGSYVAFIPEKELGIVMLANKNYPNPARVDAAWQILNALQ
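20 mM phosphate pH 7.0 + 0.01% (detergent screen) or 0.0001% Triton X-100; 5.3 nM AmpC reagent; cpd preinc 15 min RT; nitrocefin (800 uM stock) to start; A480 q20 s × 4 min; Activity was normalised to no-enzyme and no-compound control wells.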
FMDV antiviral: foot and mouth disease virus antiviral activity; FMDV antiviral cell-based qHTS; Potency, µM (highest dose often 57.9 µM), most hits filed as inhibitors; 410,000 compounds, 1.2% hits; AID 1159524; calls by dose curve; tested in HEK293T cells; also: read-out not given here; nearly all actives have a fitted effect of over 45% in size
AMA1 RON2 block: disrupts binding of P. falciparum AMA1 to RON2. AID 720542. Potency, µM (titrated, usually from 58.2 µM), usual class: inhibitors. 360,000 compounds, 0.2% hits. AlphaScreen AMA1-biotinylated RON2 peptide binding; also: nearly all actives have a fitted effect of over 45% in size
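AMA1 (3D7) with his tag at 25 nM final met compounds first, then biotinylated RON2 peptide at 25 nM; detection used donor plus acceptor beads, 10 µg/mL apiece, read by AlphaScreen after 30 min at room temperature.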
Sm TGR block: S. mansoni TGR enzyme inhibition; purified TGR, DTNB reduction, TNB absorbance 405 nm; Potency, µM (series often up to 114 µM), usual class: inhibitors; 360,000 compounds, 3% hits; also: nearly all actives have a fitted effect of over 60% in size
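First, TGR (20 nM dispensed) and NADPH were mixed with compound. Second, a 15 min room-temperature incubation followed. Third, further NADPH and then DTNB were added to start the reaction. Finally, TNB absorbance was monitored kinetically.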
AmpC inh detg: AmpC beta-lactamase inhibition with detergent present; P00811; AmpC hydrolysis of nitrocefin, absorbance 480 nm, 0.01% Triton; AID 485294; Potency, µM (doses to about 114 µM), hits mostly inhibitors; 370,000 compounds, 0.041% hits; also: nearly all actives have a fitted effect of over 25% in size
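20 mM phosphate pH 7.0 + 0.01% (detergent screen) or 0.0001% Triton X-100; 5.3 nM AmpC reagent; cpd preinc 15 min RT; nitrocefin (800 uM stock) to start; A480 q20 s × 4 min; Activity was normalised to no-enzyme and no-compound control wells.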
Each line names hits and unclear results; the compound was inactive in the other large screens. Hits are enriched below; roughly 4.1% of the tested compounds scored in any of these assays. Unless noted, calls follow the shape of the dose curve; as a rule, active = well fitted curve in the direction sought with a large enough effect; inconclusive = small, poorly fitted or top-dose-only effect, or another doubt; inactive = no such curve, though single readings can be large; an effect the other way counts as inactive or inconclusive.

COC(=O)[C@]1(C)C[C@H]1[C@H](NP(=O)(c1ccccc1)c1ccccc1)c1ccccc1	none
CC(/C=N/n1c(-c2ccc(Cl)cc2)n[nH]c1=S)=C\c1ccco1	none
CS(=O)(=O)c1ncc(Cl)c(C(=O)Nc2ccc3ccccc3c2)n1	FMDV antiviral 13µM (no result: Sm TGR block)
CCc1cccc(NC(=O)C2CCN(S(=O)(=O)c3cccs3)CC2)c1	AmpC no deterg inconclusive, FMDV antiviral inconclusive, AmpC inh detg inconclusive
O=C(NC(=S)NCCc1ccccc1)c1ccccc1	Sm TGR block 17.8µM, AmpC inh detg inconclusive
CCOc1ccccc1NC(=O)CSc1ncc2c(n1)-c1ccccc1N(CC)S2(=O)=O	none (no result: AmpC no deterg, AMA1 RON2 block)
CN1C/C(=C/c2ccsc2)C(=O)/C(=C/c2ccsc2)C1	FMDV antiviral 28.2µM, AMA1 RON2 block inconclusive, Sm TGR block inconclusive
COc1cccc(CNC(=O)c2c(OC)cc(=O)n3c2CCN(C(=O)c2ccccc2Cl)CC3)c1	none (no result: AmpC no deterg, AMA1 RON2 block, Sm TGR block, AmpC inh detg)
Cc1cccc(OCC(=O)N(Cc2sccc2C)C2CCS(=O)(=O)C2)c1 (centres undefined)	none (no result: AmpC no deterg, AMA1 RON2 block)
CCCC(=O)NC(Oc1ccc(C(C)=O)cc1)C(Cl)(Cl)Cl (centres undefined)	Sm TGR block 28µM
COC(=O)c1cccc(C#CC(NP(=O)(c2ccccc2)c2ccccc2)c2ccccc2)c1 (centres undefined)	FMDV antiviral inconclusive, Sm TGR block 11µM
COc1ccccc1NC(=O)COc1ccc(-c2nn(C)c(=O)c3ccccc23)cc1	FMDV antiviral 18µM, Sm TGR block inconclusive
CCOc1ccc(S(=O)(=O)N2CCN(c3ccccc3)CC2)cc1C(N)=O	none (no result: AmpC no deterg, AMA1 RON2 block)
Cc1ccc(Cl)c(NC(=O)COC(=O)c2ccccc2C(=O)c2ccc(Cl)c([N+](=O)[O-])c2)c1Cl	AmpC no deterg 20µM, FMDV antiviral inconclusive
Cc1cnc(SCc2ccccn2)nc1C1CCCN(C(=O)c2ccc3c(c2)OCCO3)C1 (centres undefined)	none (no result: AmpC no deterg, AMA1 RON2 block, Sm TGR block, AmpC inh detg)
N#CC(C#N)=C1C=CC=CN1/C(=C\c1ccco1)C(=O)c1ccc(-c2ccccc2)cc1	FMDV antiviral 14µM, Sm TGR block inconclusive
Cc1noc(C(=O)NCc2ccccc2)c1Cl	none
N/C(Cn1cncn1)=N\NC(=O)c1ccc(Cl)cc1Cl	none
CCCN=C1N/C(=C\c2ccco2)C(=O)N1c1ccccc1	Sm TGR block 40µM
O=C(c1ccccc1)N1CCN(C(=O)c2ccccc2)c2ccccc21	FMDV antiviral 35µM (no result: AmpC no deterg, Sm TGR block, AmpC inh detg)
O=C1COc2cc(S(=O)(=O)NCc3ccco3)c(Cl)cc2N1	Sm TGR block 15.8µM (no result: AMA1 RON2 block)
CC1=NN(c2ccccc2)C(=O)/C1=C/c1cccc(C)c1	none
CCOC(=O)c1c(-c2ccccc2)csc1NC(=O)c1cc(-c2ccc(F)cc2)on1	none (no result: AmpC no deterg, AMA1 RON2 block)
CC(C)C1C(=O)N(Cc2cn(CCC3OCCO3)nn2)CCS(=O)(=O)N1Cc1ccc(-c2cccc(N(C)C)c2)cc1 (centres undefined)	AMA1 RON2 block 18µM (no result: AmpC no deterg, Sm TGR block, AmpC inh detg)
Cc1cc(O)c(C(=O)/C=C/c2ccccc2Br)c(=O)o1	AmpC no deterg 12.6µM, FMDV antiviral 11.2µM
O=C1NCCN(Cc2ccc(Cl)c(F)c2)C1CC(=O)N1CCc2ccccc2C1 (centres undefined)	Sm TGR block 20µM
COCCN(CC1CCCN(C2Cc3ccccc3C2)C1)C(=O)CSC (centres undefined)	Sm TGR block 32µM
O=C(c1cnccn1)N1CCC2(CCCN(Cc3nccs3)C2)CC1	none (no result: AmpC no deterg, AMA1 RON2 block, Sm TGR block, AmpC inh detg)
CCCS(=O)(=O)c1ncc(Cl)c(C(=O)Nc2c(C(=O)Nc3ccccc3)oc3ccccc23)n1	FMDV antiviral inconclusive (no result: AmpC no deterg, AMA1 RON2 block)
O=C(Nc1ccc(Cn2cccn2)cc1)c1ccc(COc2ccccc2Br)cc1	FMDV antiviral 14µM, AmpC inh detg inconclusive
CC(C)n1nnnc1C1c2ccccc2C(=O)N1Cc1ccc(F)cc1 (centres undefined)	none (no result: AmpC no deterg, Sm TGR block, AmpC inh detg)
COc1cccc2oc3cc(C#Cc4ccccn4)ccc3c(=O)c12	Sm TGR block 7.9µM
COc1ccccc1NC(=O)Cn1ncc2c1-c1ccccc1OC2	AmpC no deterg 6.3µM
COc1cc(OC)c2c(-c3ccccc3)cc(=O)oc2c1C(CCN1CCCC(C)C1)c1ccc(N(C)C)cc1 (centres undefined)	AMA1 RON2 block 15.8µM
COc1cc(C2c3c(-c4cc(C)ccc4O)n[nH]c3C(=O)N2CCCO)ccc1OCCC(C)C (centres undefined)	FMDV antiviral inconclusive (no result: AmpC no deterg, AMA1 RON2 block)
O=C(Nc1ccc(Cl)c(-c2nc3cc(Cl)ccc3o2)c1)c1cc([N+](=O)[O-])ccc1N1CCOCC1	none (no result: AmpC no deterg, AMA1 RON2 block)
Cc1cccc(N2CCN(Cc3nnc(-c4cccc(Br)c4)o3)CC2)c1C	none (no result: AmpC no deterg, AMA1 RON2 block)
COc1ccc(F)cc1S(=O)(=O)NCCc1sc2nc(-c3ccc(F)cc3)nn2c1C	none (no result: AmpC no deterg, AMA1 RON2 block)
COc1ccc(-c2nc3c(c(SCC(=O)Nc4cc(C)cc(C)c4)n2)Cc2c(CO)cnc(C)c2O3)cc1	none (no result: AmpC no deterg, AMA1 RON2 block)
